Bioassay records (PubChem BioAssay)
The sample as a whole holds a higher share of hits than the screen did.
nsP2pro primary: Primary qHTS for inhibitors of NSP2Pro chikungunya virus (CHIKV); Polyprotein P1234 (Chikungunya virus (strain S27-African prototype)), Q8JUX6; FRET peptide cleavage, nsP2pro, fluorescence 1 h; Potency, µM (top dose mostly 24.9 µM), for inactives: at the top dose activity change, negative = inhibition, most hits filed as inhibitors; hit rate 1.1% among 31,000; also: nearly all actives have a fitted effect of over 60% in size
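Enzyme 150 nM, substrate 2.5 uM (both final); Tris-HCl 10 mM pH 8.0 + 0.01% Tween 20; cpd up to 25 uM, 7 pts; 15 min preinc., 1 h RT; fluorescence ex 525/em 598.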
CHIKV nsP2 cell: Secondary cell base assay for inhibitors of NSP2Pro Chikungunya virus (CHIKV) | shares compounds with nsP2pro primary | AID 1964100, 2024 | hit rate 10% among 450 | Potency, µM (top dose mostly 51.1 µM), for the others: at the highest dose activity change, negative = inhibition, most hits filed as inhibitors | cell-based CHIKV nsP2 protease reporter assay; also: nearly all actives have a fitted effect of over 70% in size
CHIKV NSP2 FL: Selectivity profile for inhibitors of NSP2Pro chikungunya virus (CHIKV): Full length NSP2 enzyme counterscreen (CHIKV-NSP2). shares compounds with nsP2pro primary. Full-length CHIKV NSP2 protease enzymatic counterscreen. Potency, µM (highest dose often 50.7 µM), without a hit: top-dose activity change, negative = inhibition, hits mostly inhibitors. hit rate 39% among 410. AID 1964101, 2024; also: nearly all actives have a fitted effect of over 65% in size
Furin counter: Selectivity profile for inhibitors of NSP2Pro chikungunya virus (CHIKV): Human furin counterscreen | Potency, µM (doses to about 50.6 µM), for inactives: at the highest dose activity change, negative = inhibition, actives largely listed as inhibitors | hit rate 6% among 410 | Recombinant human furin enzymatic counterscreen, fluorogenic substrate | shares compounds with nsP2pro primary
NS23 peptide cs: Selectivity profile for inhibitors of NSP2Pro chikungunya virus (CHIKV): Endogenous NS2/3 peptide Counterscreen; hit rate 34% among 410; shares compounds with nsP2pro primary; Purified CHIKV nsP2 protease, endogenous NS2/3 peptide cleavage; AID 1964103, 2024; Potency, µM (highest dose often 51 µM), without a hit: at the top dose activity change, negative = inhibition, actives largely listed as inhibitors; also: nearly all actives have a fitted effect of over 55% in size
Papain counter: Selectivity profile for inhibitors of NSP2Pro chikungunya virus (CHIKV): Papain Counterscreen; shares compounds with nsP2pro primary; purified papain protease activity, enzymatic inhibition; Potency, µM (series often up to 51 µM), for the others: top-dose activity change, negative = inhibition, usual class: inhibitors; hit rate 5% among 410
Target sequence (P00784 whole entry, looked up): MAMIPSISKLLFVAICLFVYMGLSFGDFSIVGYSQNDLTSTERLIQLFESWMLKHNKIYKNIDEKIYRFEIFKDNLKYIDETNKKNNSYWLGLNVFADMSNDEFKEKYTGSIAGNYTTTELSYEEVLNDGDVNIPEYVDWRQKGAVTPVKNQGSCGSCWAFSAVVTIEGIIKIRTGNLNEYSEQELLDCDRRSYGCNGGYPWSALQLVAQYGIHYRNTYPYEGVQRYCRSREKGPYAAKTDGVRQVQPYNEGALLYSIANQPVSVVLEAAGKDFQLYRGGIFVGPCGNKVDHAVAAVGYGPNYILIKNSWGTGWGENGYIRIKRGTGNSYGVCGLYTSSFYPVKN
nsP2pro confirm: Confirmatory qHTS for inhibitors of NSP2Pro chikungunya virus (CHIKV). CHIKV nsP2 protease enzymatic activity, qHTS. shares compounds with nsP2pro primary. hit rate 43% among 410. Potency, µM (doses to about 25.5 µM), for inactives: at the top dose activity change, negative = inhibition, most hits filed as inhibitors. AID 1964105, 2024; also: nearly all actives have a fitted effect of over 75% in size
HCV NS3 counter: Selectivity profile for inhibitors of NSP2Pro chikungunya virus (CHIKV): NS34A-HCV Counterscreen | shares compounds with nsP2pro primary | HCV NS3/4A protease biochemical counterscreen | Potency, µM (series often up to 50.9 µM), actives largely listed as inhibitors | hit rate 20% among 410; also: nearly all actives have a fitted effect of over 55% in size
Active calls of the source: *; i = inactive; u = inconclusive; x = no result shown; ! = a repeat was not active; [ ] = another dose, or the depositor's remark. Calls follow the shape of the full dose curve. % is scaled to controls: 0 for no effect and ±100 for the full control effect; potency is read from the fitted curve at half-maximal effect.

SMILES	nsP2pro primary	CHIKV nsP2 cell	CHIKV NSP2 FL	Furin counter	NS23 peptide cs	Papain counter	nsP2pro confirm	HCV NS3 counter
CON(C)Cc1ccc(O)c2c1C[C@H]1C[C@H]3[C@H](N(C)C)C(=O)C(C(N)=O)=C(O)[C@@]3(O)C(=O)C1=C2O	1.7%	x	x	x	x	x	x	x
CCC(C)/C=C(C)/C=C/C1=CC2=C(Cl)C(=O)C(C)(OC(C)=O)C(=O)C2=CN1CCCCC(N)C(=O)O (stereo not given)	-21.1%[10 µM]	x	x	x	x	x	x	x
Cc1nn(-c2ccc(C(C)C)cc2)c(C)c1[C@@H]1C=C[C@@H](NC(=O)NC(C)C)C1	7.6%[39.2 µM]	x	x	x	x	x	x	x
CC(O)(C#Cc1ccc2c(c1)N(c1nc(N)ncc1Cl)CC2)c1nccs1 (stereo not given)	5.01µM*!	2.06µM*	7.3µM*	u	14.6µM*	-21.8%	2.25µM*	u
C/C=C/c1ccc(OC)cc1	-6.6%	x	x	x	x	x	x	x
CCCCC1C(=O)N(c2ccccc2)N(c2ccc(O)cc2)C1=O (stereo not given)	8.81µM*	u	20.6µM*	-12.9%	6.51µM*	-12.4%	7.98µM*	i
Cc1ccc(NC(=O)CSc2nc(-c3cccs3)nc3cc(=O)[nH]n23)cc1C	-6.9%	x	x	x	x	x	x	x
CCCN(C)c1ncnc2ccc(-c3ccc4c(c3)OCO4)cc12	-1.6%	x	x	x	x	x	x	x
CN1Cc2ccccc2NC(=O)C12CCNC2 (stereo not given)	-15.9%[39.2 µM]	x	x	x	x	x	x	x
O=C(Nc1ccc2[nH]c(=O)oc2c1)C(=O)N1CCC(Cc2ccc(F)cc2)CC1	-5.2%	x	x	x	x	x	x	x
CC1(C)SCCN(S(=O)(=O)c2ccc(Oc3ccncc3)cc2)[C@H]1C(=O)NO	0.2%	x	x	x	x	x	x	x
O[C@@H]1C[C@@H](c2nc(Cc3ccc(F)cc3Cl)no2)N(Cc2ccc(OC(F)(F)F)cc2)C1	i	x	x	x	x	x	x	x
O=C(Cc1cccc(Cl)c1)N1CCC(C(=O)N2CCC(c3ccccc3)CC2)CC1	-1.7%	x	x	x	x	x	x	x
CCCCN1C[C@H](O)[C@@H](O)[C@H](O)[C@H]1CO	2.8%	x	x	x	x	x	x	x
C=C/C=C/C[C@@H](C)[C@@H](O)[C@H]1C(=O)N[C@@H](CC)C(=O)N(C)CC(=O)N(C)[C@@H](CC(C)C)C(=O)N[C@@H](C(C)C)C(=O)N(C)[C@@H](CC(C)C)C(=O)N[C@@H](C)C(=O)N[C@H](C)C(=O)N(C)[C@@H](CC(C)C)C(=O)N(C)[C@@H](CC(C)C)C(=O)N(C)[C@@H](C(C)C)C(=O)N1C	0.0%	x	x	x	x	x	x	x
CCOC(=O)c1cccc(NCC2=CC(C)(C)Oc3ccc(OC)cc32)c1	-10.7%	x	x	x	x	x	x	x
COc1cc2c(cc1OC)-c1cc3ccc(OC)c(OC)c3c[n+]1CC2	x	2.8%	u	-23.1%	u	u	u	i
N#Cc1ccnc(N2C(=O)CC[C@H]2C(=O)N(c2cncc(F)c2)[C@@H](C(=O)NC2CC(F)(F)C2)c2ccccc2Cl)c1	-9.1%	x	x	x	x	x	x	x
O=C(O)c1cccc(-c2noc(-c3cccc(F)c3)n2)c1	i	x	x	x	x	x	x	x
COc1cc(C(=O)O)ccc1NC(=O)[C@@H]1N[C@@H](CC(C)(C)C)[C@](C#N)(c2ccc(Cl)cc2F)[C@H]1c1cccc(Cl)c1F	-19.9%	x	x	x	x	x	x	x
